# Autofluor counter – compound fluorescence in toxin protease inhibitor counterscreen | compound autofluorescence counterscreen, microsphere flow cytometry; active compounds read high | fluorescence intensity (no concentration beside the values) | hit rate 3.1% among 360,000 | AID 624483; in the data active means fluorescence intensity above about 16000; inconclusive means no clear call, values can overlap the other calls
# Anthrax LF prot – blocks Bacillus anthracis lethal factor protease; multiplex microsphere protease cleavage assay, LF; AID 588501; hit rate 0.12% among 360,000; inhibition, % at 10 µM; further: plate controls were buffer without enzyme for full effect and enzyme alone for no effect
# Mtb FBA inh – inhibitors of M. tuberculosis fructose-bisphosphate aldolase. P9WQA3. inhibition, % at 1 µM. purified M. tuberculosis FBA, fluorescence read-out. hit rate 2.3% among 360,000; in the data active means inhibition above about 27%;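 further: 0% = vehicle and 100% = reference inhibitor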
# Target sequence (P9WQA3 whole entry, looked up): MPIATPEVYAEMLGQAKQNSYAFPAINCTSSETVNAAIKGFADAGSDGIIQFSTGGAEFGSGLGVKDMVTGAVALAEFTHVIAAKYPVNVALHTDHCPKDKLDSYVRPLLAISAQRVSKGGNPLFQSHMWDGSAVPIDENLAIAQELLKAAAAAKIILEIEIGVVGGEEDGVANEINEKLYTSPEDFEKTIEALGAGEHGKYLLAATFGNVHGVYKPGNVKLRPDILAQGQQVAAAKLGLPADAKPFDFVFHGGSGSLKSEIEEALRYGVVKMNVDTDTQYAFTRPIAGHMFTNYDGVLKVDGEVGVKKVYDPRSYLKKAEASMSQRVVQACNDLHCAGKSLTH
# GDH-TPI counter – GDH-TPI coupled enzyme inhibition counter-screen; inhibition, % at 4.8 µM; hit rate 1.2% among 360,000; AID 588335; GDH-TPI coupled enzyme counterscreen, NADH absorbance; in the data active means inhibition above about 30%;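 further: 0% = DMSO wells and 100% = wells lacking the enzyme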
# BoNT F protease – blocks Botulinum neurotoxin F light chain protease | Multiplex microsphere protease cleavage assay, flow cytometry | inhibition, % at 10 µM | hit rate 0.22% among 360,000; in the data active means inhibition above about 35%, passing the limit was not always enough; inconclusive means no clear call, values can overlap the other calls; further: plate controls were buffer without enzyme for full effect and enzyme alone for no effect
# BoNT-A LC inh2 – inhibitors of Botulinum neurotoxin A light chain protease | AID 588499 | inhibition, % at 10 µM | hit rate 0.17% among 360,000 | multiplex microsphere protease substrate cleavage, flow cytometry; further: plate controls were buffer without enzyme for full effect and enzyme alone for no effect
# An asterisk follows results filed as active; u = inconclusive; x = not tested or not shown; + = active, no number. The list is not random: actives were taken first. Their share in the collection is about 6.6%. Unless noted, no stated cut-off is given here; in the data, active means inhibition above about 30%; inconclusive means no clear call, values can overlap the other calls; inactive means below that.
SMILES,Autofluor counter,Anthrax LF prot,Mtb FBA inh,GDH-TPI counter,BoNT F protease,BoNT-A LC inh2
Cc1ccc(-c2cn3cccc(C)c3n2)cc1,3148,-8,27,3,-1,0
COc1cccc(CC2(CO)CCCN(Cc3cc(F)ccc3-n3cccn3)C2)c1 (configuration not stated),5338,2,4,5,5,-1
Cc1ccc2nc(-c3ccc(NS(=O)(=O)c4ccc(F)c(F)c4)cc3)sc2c1,2205,2,+,28,-2,0
O=C(CCc1c[nH]c2ccccc12)N[C@@H](Cc1c[nH]c2ccc(O)cc12)C(=O)O,3458,-2,5,3,-31,-1
COc1cc(-c2noc(CCCC(=O)NC3CCCCC3)n2)cc(OC)c1OC,17180*,-2,3,11,-3,u
COc1ccc(C(=O)NNC(=S)NC(=O)c2cc(-c3ccccc3)nc3ccccc23)cc1,3038,-1,2,33*,-3,0
COc1ccc(CCNc2cc(=O)[nH]c(N)n2)cc1,8577,4,1,-5,22,3
O=S1(=O)C=C(SCc2ccc(Cl)c(Cl)c2)Nc2ccccc21,2851,1,2,2,-2,0
CC(C)C(=O)Nc1ccc(-c2nc3ccccc3c(=O)o2)cc1,4274,-2,0,-2,1,0
Cc1cc(C)c(S(=O)(=O)Nc2ccccc2)c(C)c1,3493,-6,-3,-3,4,0
O=C(O)c1cccc(N2C(=O)c3ccc4c5c(ccc(c35)C2=O)C(=O)N(c2cccc(C(=O)O)c2)C4=O)c1,4537,-3,-3,38*,-3,0
COc1ccc2c(c1)c(C(=O)N/N=C/c1ccc(O)c(O)c1)c(C)n2C,6883,-3,-5,44*,-9,-2
CCC(C)NC(=O)C1CC(c2ccc(OC)cc2)=NO1 (configuration not stated),20670*,-8,2,-2,7,6
CCN(CC)S(=O)(=O)c1cccc(S(=O)(=O)c2cccc(S(=O)(=O)N(CC)CC)c2)c1,22967*,-5,-2,11,0,u
CSc1ccc(/C=C/C(=O)c2c(O)cc(C)oc2=O)cc1,4310,-2,1,5,45*,-2
COCC(=O)N(Cc1cc2ccc(C)c(C)c2n2nnnc12)C1CCCC1,3315,-2,3,-3,0,0
CCN1CCN(c2oc(-c3ccco3)nc2C#N)CC1,4360,-3,18,10,u,-4
NC1=NC(c2ccccc2C(F)(F)F)N(c2ccc(F)c(Cl)c2)C(N)=N1 (configuration not stated),3686,12,0,10,6,-2
O=C(/C=C/c1cccc(O)c1)c1ccc(N2CCOCC2)cc1,3874,-1,-2,43*,-9,1
CCN(CC(=O)Nc1c(F)cccc1F)C(=O)C1CCN(S(=O)(=O)c2ccccc2C(=O)OC)CC1,6325,-2,4,5,-10,0
O=C(NCCCCCCNC(=O)c1ccc(Br)s1)c1ccc(Br)s1,23002*,0,-2,-12,0,0
COc1ccc(C)cc1-n1nnnc1SCC(=O)N1CCC(C(=O)Nc2nccs2)CC1,23303*,-1,-1,20,-2,u
CCCCOC(=O)CCn1[nH]c(=O)c2ccccc2c1=O,22758*,-2,3,13,0,-1
O=C(Cc1c(C(=O)O)[nH]c2ccccc12)NCCN1CCN(c2ccccc2F)CC1,23477*,0,3,-4,-4,u
COC(=O)c1ccc(-c2cc(C(=O)O)c3cc4c(cc3n2)OCCO4)cc1,2950,-3,+,21,-8,-1
SMILES,Autofluor counter,Anthrax LF prot,Mtb FBA inh,GDH-TPI counter,BoNT F protease,BoNT-A LC inh2
COc1ccc(Nc2ccccc2)c(C)c1,22653*,-2,-1,13,-2,2
Cn1c2c(c(=O)n(C)c1=O)C(C(F)(F)F)(C(F)(F)F)N=C(CCC1CCCCC1)N2,2108,-1,-2,2,-1,0
COc1cccc(-c2nc(CS(=O)(=O)CC(=O)NCCc3ccc(OC)cc3OC)c(C)o2)c1,5009,-3,-3,6,2,-1
N=c1c(C(=O)NCc2ccco2)cc2c(=O)n3ccccc3nc2n1CCc1ccccc1,x,x,126*,9,x,x
Cc1ccc(C(=O)N/N=C\c2ccc[nH]2)cn1,4699,1,-1,47*,-4,0
O=C(CSc1nc2ccccc2c(=O)[nH]1)Nc1ccc(Br)cc1,6188,-9,-1,3,-3,-1
Cc1ccc(-c2csc(N)n2)s1,20327*,0,0,-4,-1,-2
CCOC(=O)c1c(C)[nH]c(C(=O)NCc2ccccn2)c1C,u,-2,8,12,3,5
C=CCn1c(=O)c2c3c(sc2n2c(Nc4ccc(C(=O)OCC)cc4)nnc12)CCCC3,17959*,1,2,0,-8,-3
Cc1ccc2cc(/C=C(\C#N)C(N)=O)c(N3CCCCC3)nc2c1,2368,0,-9,12,-2,4
CC1CC(=O)C2=C(C1)Nc1nc3ccccc3n1C2c1cccnc1 (configuration not stated),3102,-1,165*,14,-2,0
O=C(NCc1ccccc1)N1CCn2c(nc3ccccc32)C1,19281*,-3,22,-14,0,2
COCCn1nnnc1C(c1cc2cc(OC)c(OC)cc2[nH]c1=O)N1CCN(c2ccc(O)cc2)CC1 (configuration not stated),3460,1,26,10,-4,-1
O=S(=O)(/C=C/C=C/S(=O)(=O)c1ccccc1)c1ccccc1,3065,5,4,9,-7,0
S=C(Nc1ccccc1)N1CCn2c(nc3ccccc32)C1,2541,2,-2,3,-2,0
CC(=O)c1ccc(NC(=O)c2cnn3c(C(F)F)cc(C4CC4)nc23)cc1,2860,-2,-1,9,-17,1
COc1cc(C)c(C2NC(=O)c3ccccc3N2)cc1C (configuration not stated),3520,0,22,10,-11,0
O=C1c2cccc3cc([N+](=O)[O-])cc(c23)C(=O)N1/N=C/c1ccc(O)cc1O,5410,-6,-4,56*,-10,-2
CC(C)SCCCCOc1ccc2ccccc2c1,21736*,-2,3,12,-1,1
CCOC(=O)c1c(C)c(C(=O)NCc2ccco2)c(C)n1C,2628,0,6,-2,-4,0
Cc1nc2c(C(=O)Nc3ccc(N4CCCC(O)C4)cc3)snc2c(=O)[nH]1 (configuration not stated),3325,-8,-2,44*,-1,-1
O=C(Nc1ccccc1F)c1cc2nc(C(F)F)cc(C(F)F)n2n1,21540*,-2,1,-6,-7,-6
O=C(Cn1nc(C(F)(F)F)c2c1CCCC2)Nc1ccc2c(c1)OCO2,21133*,-4,0,-11,-4,-1
CCC(CC)n1c(C)cc(=O)n1C(CC)CC,3586,2,-3,0,-1,-1
